# Measured values taken from the OligoGym collection.
# Target: C19orf48
# Assay: pooled miR-30 sensor sort-seq; sequence = guide strand
# Conditions: shRNA
# Further: reference of the scale not given here.
row,Sequence,sensor-assay potency score (higher = more potent)
1,TTGTGCACTGGGTTGGGTCCCA,-0.4
2,TTCTGGCCTGCTTCACCCCTGG,-0.772
3,AAGTCCTTGTGCACTGGGTTGG,-0.738
4,TAGGCCTGGTCACAATAGGGAA,-1.64
5,CCACTTATCCACCTTCTCCTGG,-1.46

# Target: C19orf61
# Assay: as above
# Conditions: shRNA
row,Sequence,sensor-assay potency score (higher = more potent)
1,TTGACCGCTCTGCTGGAGGTTT,-0.879
2,TTGGGTAATAAAGAAGTCGATG,-0.372
3,TCTGCTGTCTGCAGGAACCTGT,-0.731
4,TTTGCGGTCATTATTGATGAGA,-1.14
5,TTCTTCTCGGTGAGGATCGTGT,-0.682
6,TAAAGAGCTCTCCAGACCCTGC,-0.972
7,TCATCCACCAACTTGATGCTGT,0.069
8,TAAGTTGACCTCAGAGTCCAGG,-0.418
9,TTCTCGGTGAGGATCGTGTGTG,-0.797
10,TTCTGCATGACGGAAGTGCTTG,-0.495
11,TTGGCTGACAACAATGACATGA,0.194
12,TTGCATTGTAACATGGACAGAG,0.588

# Target: C1GALT1C1
# Assay: as above
# Conditions: shRNA
row,Sequence,sensor-assay potency score (higher = more potent)
1,ATAATGACAACACACGTCCTAT,-0.903
2,TACATCATCACATGCATCTGAT,-0.0617
3,TTTGGTATTAAATACATCTTTT,-0.97
4,TAAGTCTTTTCATTGATTCTAC,-0.486
5,TATCTTCTTTGTTAGGAGCTTG,-0.577
6,TTAATTGACTCAAACACTTTAA,-1.19
7,TTTATCTTCAGATATCTTCCAA,0.63
8,TTTGTTAGGAGCTTGTAGGTGA,0.841
9,TTATCTTCAGATATCTTCCAAA,-0.897
10,TTTTCAATGATAGCAAACGTAG,-1.07
11,TATCTGAACAACAGCCTTCTAC,-0.664
12,TTTTCATTGATTCTACACTTAA,-1.52

# Target: C1QL1
# Assay: as above
# Conditions: shRNA
row,Sequence,sensor-assay potency score (higher = more potent)
1,TATTTGTTGCTGTTGCCGCCGT,-0.708
2,TTGAGTACCTCGTAACCCTCGT,-0.551
3,TATAACTTTGGTCAGACGGGGC,-0.517
4,TTTGTTGCTGTTGCCGCCGTGT,-0.647
5,TAGGTGAAAAAGTAGGTGCCGG,-0.205
6,TGCAGGATCACGCTGTTGCTGG,-1.19
7,TAGGGGTCGCACACCATGCGGC,-0.617
8,TCCAGGTGCAGGATCACGCTGT,-0.765
9,TTTGCCTCCATCCAGCTTGATG,-1.62
10,TCAAACTTGAGTACCTCGTAAC,-0.701
11,TAGTTGTTGCCTAGGTTGGTGA,-1.01
